14 compounds from PubChem BioAssay (NCI) can be followed below.

The panel holds about 83,000 compounds, 20% with a hit somewhere; the sample as a whole holds those more often.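 Negative percent growth values reflect cell death: -40 means 40% of the cells present at the start died, and -100 means all died.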 Values without a mark were called inactive. The source made the active and inactive calls. The calls were made as follows: active = growth percent below 10; inactive = the rest.

The assay deals with MDA-MB-468 breast. Put plainly: NCI-60 one-dose screen, 48 h (100 = growth as untreated, 0 = no growth, -100 = all killed). To be noted: 10 µM unless noted.
`C=C1C(=O)O[C@H]2[C@H]1CC/C(COC(=O)c1cc(OC)c(OC)c(OC)c1)=C\CC[C@@]1(C)O[C@@H]21`: the growth is -33.2% (active). For `c1ccc(C(NC2CC3CCC2C3)c2ccccc2)cc1` (centres undefined) the value was 96.8%; for `Oc1ccc(-c2nnc3c4[nH]ccc4ncn23)cc1`, 117%; for `O=S(=O)(Nc1ccc(F)cc1)c1ccc(-c2cnc(C3CC3)o2)cc1`, 4.54% (active). Regarding `COc1ccc(-c2n[nH]nc2-c2cc(OC)c3c(c2OC)OCO3)cc1`, the growth is -24.1% (active). Turning to `C=C(C)[C@@H]1CC[C@]2(c3nnc(-c4ccncc4)o3)CC[C@]3(C)[C@H](CC[C@@H]4[C@@]5(C)CCC(=O)NC(C)(C)[C@@H]5CC[C@]43C)[C@@H]12`, the growth is 92.7%. On to `CCNC(=O)Oc1ccc[nH]c1=O`, for which the growth was 86.9%. For `Cc1ccc(Nc2nc(N)c3ccccc3n2)cc1Cl` the value was 48%.

Turning to `O=C(CCc1nnc(Cn2cncn2)o1)c1nc2ccccc2[nH]1`, the growth was 104%. In the case of `CN(C)C1CCN(C(=O)c2ccc(NC(=O)Nc3ccc(-c4nc(N5CCOCC5)nc(N5CCOCC5)n4)cc3)cc2)CC1` it was -49.1% [2.5 µM] (active). For the compound `CCCCCCCCCCCCN1C(C)=CS/C1=C\C=C\c1scc(C)[n+]1CCCCCCCCCCCC`, the growth was -23% (active).

Consider `Cc1nc2sc(C(=O)Nc3ccccc3)c(N)c2cc1C(C)O` (centres undefined), for which the growth was 28.6%. Regarding `CCOC(=O)C#Cc1c(C(=O)OCC)nnn1[C@@H]1O[C@H](CO)[C@H]2OC3(CCCCC3)O[C@H]21`, the growth was -19.7% (active). In the case of `COc1cc(C2C(C#N)=C(N)OC3=C2C(=O)c2ccccc2C3=O)cc(OC)c1OC` (centres undefined) it was 42.4%.
